Shn3 3UTR inh: reduces Shn3 3'UTR luciferase signal in osteoblasts | Clone20 osteoblast Shn3 3'UTR firefly luciferase, 24 h | inhibition, % at 12.5 µM | actives 0.52% (n = 360,000);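 active = mean inhibition of at least 75% with every replicate also reaching 75%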;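 also: 0% = median of neutral control wells and 100% = pilot-screen positive control compound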
Gli-Sufu block: Gli-Sufu pathway antagonism; Sufu-KO-LIGHT fibroblasts, Gli luciferase reporter luminescence; inhibition, % at 5 µM; actives 0.74% (n = 340,000);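 active = inhibition above about 55%, limit read from the data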;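 also: 0% = DMSO-treated cells and 100% = wells with medium but no cells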
Jurkat NFkB inh: inhibitors of the PMA/ionomycin-induced NF-kB reporter in Jurkat cells. PMA/ionomycin-induced NF-kB luciferase reporter, luminescence. inhibition, % at 4 µM. actives 0.53% (n = 330,000). AID 435003; in the data active = inhibition above about 50%
697 NFkB inh: inhibitors of the PMA/ionomycin-induced NF-kB reporter in 697 B cells; 697 B-cell NF-kB luciferase reporter, 16 h; inhibition, % at 4 µM; actives 0.33% (n = 330,000); in the data active = inhibition above about 35%
Mdm2-MdmX inh: human Mdm2/MdmX binding inhibition. O15151+Q00987. SaOS-2 split-luciferase Mdm2/MdmX complementation, luminescence. actives 3% (n = 330,000). inhibition, % at 8 µM;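 active = inhibition of at least 50% at 8 µM in the primary screen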
Target sequence (O15151 whole entry, looked up): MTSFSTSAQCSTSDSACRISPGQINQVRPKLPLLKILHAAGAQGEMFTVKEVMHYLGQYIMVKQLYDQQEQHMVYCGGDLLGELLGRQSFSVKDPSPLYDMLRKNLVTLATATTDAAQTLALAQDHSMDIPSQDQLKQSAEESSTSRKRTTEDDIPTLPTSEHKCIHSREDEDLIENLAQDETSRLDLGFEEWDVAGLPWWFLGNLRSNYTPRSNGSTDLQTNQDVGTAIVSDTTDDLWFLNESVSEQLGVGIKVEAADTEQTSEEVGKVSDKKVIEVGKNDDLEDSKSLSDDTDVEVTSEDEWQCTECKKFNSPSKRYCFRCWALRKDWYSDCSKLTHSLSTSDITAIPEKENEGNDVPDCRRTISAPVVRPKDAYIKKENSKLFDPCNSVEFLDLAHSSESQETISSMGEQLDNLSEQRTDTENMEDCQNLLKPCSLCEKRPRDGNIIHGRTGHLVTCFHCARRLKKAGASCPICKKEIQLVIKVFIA
Target sequence (Q00987 whole entry, looked up): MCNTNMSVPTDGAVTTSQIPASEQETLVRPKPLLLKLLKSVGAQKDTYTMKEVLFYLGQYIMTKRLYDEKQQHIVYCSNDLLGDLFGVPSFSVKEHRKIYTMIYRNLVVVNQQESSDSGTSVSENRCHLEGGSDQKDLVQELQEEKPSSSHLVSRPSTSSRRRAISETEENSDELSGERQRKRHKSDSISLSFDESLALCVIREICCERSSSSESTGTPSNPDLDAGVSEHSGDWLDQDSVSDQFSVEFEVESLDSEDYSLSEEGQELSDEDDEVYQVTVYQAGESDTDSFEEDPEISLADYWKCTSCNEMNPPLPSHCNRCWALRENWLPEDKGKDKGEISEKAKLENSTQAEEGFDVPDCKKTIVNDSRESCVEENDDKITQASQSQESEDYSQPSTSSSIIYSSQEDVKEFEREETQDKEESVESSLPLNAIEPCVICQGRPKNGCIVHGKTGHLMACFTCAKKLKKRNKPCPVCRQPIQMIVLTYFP
Mdm2 MdmX conf: human Mdm2/MdmX binding inhibition, confirmed. shares compounds with Mdm2-MdmX inh. inhibition, % at 8 µM. actives 55% (n = 10,000). luminescent assay; in the data active = inhibition above about 40%
FLuc counter: counter-screen for Mdm2/MdmX inhibitors: full-length luciferase; shares compounds with Mdm2-MdmX inh; SaOS-2 full-length luciferase counterscreen, luminescence; inhibition, % at 8 µM; actives 77% (n = 6,200); AID 504607;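 active = mean inhibition at 8 µM reaching about 37%, which flags the compound as non-specific, limit read from the data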;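 also: p53-null SaOS-2 cells with luciferase driven by a doxycycline-inducible promoter; compound on cells about two nights before reading with doxycycline added after day one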
* hit, by the source's call; . = no result shown. Compounds with a hit are over-represented: about 3.8% of the library has one in this group of screens.

SMILES	Shn3 3UTR inh	Gli-Sufu block	Jurkat NFkB inh	697 NFkB inh	Mdm2-MdmX inh	Mdm2 MdmX conf	others
O=C(O)c1cccc(S(=O)(=O)NCC2COc3ccccc3O2)c1 (centres undefined)	-2	4	-16	-6	6	.
CCOC(=O)c1c(NC(=S)N2CCOCC2)sc2c1CCN(C(=O)OCC)C2	-108	-10	13	15	51*	0
O=C(CNC(=O)c1sc2ccccc2c1Cl)NCc1ccc(F)cc1	3	5	-7	13	8	.
CC(C)(C)c1cc(CNC(=O)C2CCC(=O)N(Cc3ccccc3F)C2)[nH]n1 (centres undefined)	7	.	.	.	.	.
CC(=O)N/C(=N/c1nc(C)cc(C)n1)Nc1ccc(NC(C)=O)cc1	-12	0	-18	13	25	.
Cc1cc(C)n(-c2ccc3cccc(NS(C)(=O)=O)c3n2)n1	90*	42	34	-23	74*	44*	FLuc counter=32
COC(=O)Cn1nc(-c2ccc(C)cc2)c2ccccc2c1=O	19	-4	11	17	10	.
COC(=O)C(CC(=O)c1ccc(Br)cc1)n1ccnc1 (centres undefined)	.	.	8	-1	99*	15
O=C(NC(NC(=S)Nc1ccccc1)C(Cl)(Cl)Cl)c1cccc(Cl)c1 (centres undefined)	51	4	17	3	93*	46*	FLuc counter=66*
FC(F)(F)Oc1ccc(NC(=S)Nc2ccc(OC(F)(F)F)cc2)cc1	-4	3	14	-15	79*	17
CCOc1cc(C(=O)N2CCC(CC3CC(c4ccc(Cl)cc4)=NO3)(C(=O)NCC3CCCCC3)CC2)cc(OCC)c1OCC (centres undefined)	34	-28	28	1	8	.
COc1ccc(S(=O)(=O)N2c3ccccc3OCC2c2ccccc2)cc1 (centres undefined)	13	4	49	-39	51*	72*	FLuc counter=48*
Cc1cccc(/C(N)=N/OC(=O)c2cccnc2)c1	-77	-60	-73	-132	-58	.
COc1ccc(/C=N/NC(=O)CSCC(=O)Nc2ccccc2)cc1	9	-8	11	-18	-2	.
CCN(CC)C(=O)c1cccc(NC(=O)c2cc(-c3ccccn3)nc3ccccc23)c1	-3	6	-4	21	29	.
CC(C)NC(=O)CN1CCN(Cc2nc(C(c3ccccc3)c3ccccc3)no2)CC1	-7	3	10	6	31	.
Cc1onc(-c2ccccc2)c1C(=O)Nc1ncc([N+](=O)[O-])s1	4	36	13	2	73*	38	FLuc counter=59*
O=c1c(Br)c(N2CCCCC2)cnn1-c1ccccc1	-55	-96	-80	-84	-44	.
O=[N+]([O-])c1ccc(-c2ccc(/C=N/Nc3nc(NCc4ccccc4)nc(N4CCOCC4)n3)o2)cc1	-2	30	1	-12	100*	90*	FLuc counter=54*
CCCCn1c(=O)[nH]c(=O)c2c1nc(Cn1ncc(Cl)c(Cl)c1=O)n2CCC	98*	31	18	3	100*	93*	FLuc counter=52*
COC(=O)c1[nH]c2c(c1C)C(=O)CC(c1ccc(OC)cc1)C2 (centres undefined)	0	10	9	-3	16	.
Cc1ccc2nc(NC(=O)c3cc(-c4ccco4)nc4ccccc34)sc2c1	2	-7	-7	-18	61*	31
O=c1cc(SCc2ccccc2)nc[nH]1	-3	0	.	.	.	.
O=C(Oc1ccc(F)cc1C(=O)/C=C/c1cccs1)c1cccc([N+](=O)[O-])c1	4	-1	35	-40	55*	42*	FLuc counter=48*
COc1ccc(OC)c2[nH]c(C(=O)N/N=C/c3ccccc3O)cc12	93*	59*	36	-16	82*	71*	FLuc counter=32
Cc1ccc(S(=O)(=O)N2CCOCCOCCOCCOCCOCC2)cc1	-5	4	-22	-20	6	.
CCN(CC)C(=O)[C@H]1C[C@H](CC(=O)NCc2cccc(C(F)(F)F)c2)C(=O)N2CCc3c([nH]c4cc(-c5ccco5)ccc34)[C@]12C	27	-6	.	5	53*	-1
CC(C)Cc1nnc(NC(=O)c2ccc(N3CCCC3=O)cc2)s1	2	10	-11	-17	-15	.
Cc1ccc(NC(=O)c2cc(N3CCOCC3)nc3ccccc23)cc1	5	6	5	-6	55*	34	FLuc counter=45*
